# Source: PubChem BioAssay (NCI)
# The panel holds about 83,000 compounds, 20% with a hit somewhere; the sample as a whole holds those more often.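 Cells were grown in 96-well plates and exposed to the test compound at a single concentration for 48 hours; results are reported as percent growth, with values below 10 considered active.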 Unmarked numbers belong to inactive results. Activity calls are given as the source filed them.
# What was measured:
# Assay in all cases: NCI-60 one-dose screen, 48 h (100 = growth as untreated, 0 = no growth, -100 = all killed)
# Conditions in all cases: 10 µM unless noted
# [1] = test system: NCI-H23 lung
# [2] = test system: NCI-H226 lung
# [3] = test system: NCI-H322M lung
# [4] = test system: HOP-62 NSCLC
# [5] = test system: NCI-H460 lung
# [6] = test system: HOP-92 NSCLC
# [7] = test system: NCI-H522 lung
# [8] = test system: A549/ATCC NSCLC
# [9] = test system: 786-0 renal
# [10] = test system: COLO 205 colon
# [11] = test system: DU-145 prostate
# [12] = test system: K-562 leukemia
# [13] = test system: MALME-3M melanoma
# [14] = test system: MDA-MB-231 breast
# [15] = test system: RXF 393 renal
# [16] = test system: SF-268 CNS
# [17] = test system: SF-295 CNS
# [18] = test system: SF-539 CNS
# [19] = test system: UACC-257 melanoma
# [20] = test system: M14 melanoma
SMILES,growth [1],growth [2],growth [3],growth [4],growth [5],growth [6],growth [7],growth [8],growth [9],growth [10],growth [11],growth [12],growth [13],growth [14],growth [15],growth [16],growth [17],growth [18],growth [19],growth [20]
CC(=O)n1cc(C=O)c2ccccc21,94.4%,91.1%,105%,103%,112%,94.8%,91.3%,89.4%,101%,104%,104%,87.3%,102%,113%,113%,102%,101%,104%,94.7%,102%
C[C@@H]1C[C@H]2C(=O)O[C@@H](C)[C@H](NC(=O)[C@H](Cc3cc(F)cc(F)c3)NC(=O)Nc3ccc(Cl)cc3F)C(=O)N3C[C@H](O)C[C@H]3C(=O)N3CCN(C)C[C@H]3C(=O)N[C@@H](C)C(=O)N2C1,36.2%,52.6%,72.8%,47.8%,36%,37.8%,26.7%,53.6%,74.1%,12%,41.3%,27.7%,45.4%,27.9%,88.1%,29.1%,38.9%,51.3%,19.8%,72.9%
CC(C)(C)c1cc(C(=O)Nc2cc3ccccc3cc2C(=O)NCCN)cc(C(C)(C)C)c1,-52.4% (active),-51.9% (active),-78.3% (active),-80.8% (active),-70.4% (active),-70.3% (active),-47.3% (active),-60.7% (active),-92% (active),-80.9% (active),-96.9% (active),-76.9% (active),-38.1% (active),-79.9% (active),-90.4% (active),-80.7% (active),-85.5% (active),-68.8% (active),-36.1% (active),-81.2% (active)
CCc1ccc(-c2ccc(COc3ccc(CC4SC(=O)NC4=O)cc3)cc2)cc1 (stereo not drawn),52.2%,84.5%,89.8%,84.5%,79.3%,60.7%,45.5%,64.8%,78.1%,99.9%,88.8%,34.8%,67.3%,77.3%,102%,76.7%,75.8%,77%,86.3%,79.6%
C[C@H]1[C@H](C)CC[C@]2(C(=O)N3CCN(C)CC3)CC[C@]3(C)C(=CC[C@@H]4[C@@]5(C)C/C(=C/c6ccco6)C(=O)C(C)(C)[C@@H]5CC[C@]43C)[C@H]12,32.5% [100 µM],37.4% [100 µM],51.6% [100 µM],35.8% [100 µM],6.22% [100 µM] (active),56.9% [100 µM],–,24.8% [100 µM],40.6% [100 µM],40.4% [100 µM],50.4% [100 µM],28.2% [100 µM],45.7% [100 µM],15.6% [100 µM],55.1% [100 µM],50.3% [100 µM],29.8% [100 µM],46.2% [100 µM],22.5% [100 µM],48.8% [100 µM]
CC(C)CCNCC(C)(C)O,101%,111%,106%,95.5%,114%,96.6%,–,105%,111%,118%,118%,109%,121%,116%,117%,106%,111%,101%,102%,110%
Cc1ccc(-c2cc(-c3ccc(C)cc3)nc(N3CCN(CCNc4ccnc5cc(Cl)ccc45)CC3)n2)cc1,41.7%,18%,55.7%,41.6%,6.78% (active),-12.7% (active),59.6%,59.1%,-38.8% (active),10.9%,21.5%,27.7%,-45.9% (active),18.6%,-14.5% (active),28.2%,94.9%,7.85% (active),40.8%,-2.46% (active)
